This note sets out measurements from PubChem BioAssay (EPA / NIEHS).

Molecules are shown by their SMILES. Values joined by “and” are separate entries in the source; they are usually repeats but may differ in a detail not shown here. Equal entries are not always repeated. A structure can be active in one record and inactive in another. Active and inactive are the calls of the source. Rule for the calls: active = hit-call score of the fitted dose curve at least 0.9, where 1 is the maximum; inactive = score below 0.9.

Assay [1] in a line: ATG_GLI_CIS: Attagene CIS-FACTORIAL HepG2 Assay for human Zinc Finger Protein GLI1 (AID 2282945). Particulars: HepG2, Attagene cis-factorial reporter mRNA, GLI element; actives raise or lower the signal. In outline: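 Bidirectional curve fits relative to DMSO, using reporter mRNA levels from RT-PCR plus capillary electrophoresis. Cells were HepG2 transiently carrying cis-regulated reporter constructs, harvested 24 h after dosing.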

In assay [2] the target is Bile acid receptor (Homo sapiens) (UniProt Q96RI1). Put plainly: ATG_IR1_CIS: Attagene CIS-FACTORIAL HepG2 Assay for human Nuclear Receptor Subfamily 1 Group H Member 4 (NR1H4), IR1 submotif (AID 2282946). Particulars: IR1 reporter transcription, actives raise or lower the signal. In outline: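 HepG2 cells transiently transfected with multiplexed cis-element reporter units read endogenous transcription factor activity. After 24 h compound exposure, reporter mRNA was quantified by RT-PCR, fluorescent labelling, HpaI digestion and capillary electrophoresis; bidirectional fitting versus DMSO baseline.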

Assay [3] can be described thus: ATG_ISRE_CIS: Attagene CIS-FACTORIAL HepG2 Assay for human Interferon Regulatory Factor 1 (IRF1) binding to an Interferon-Stimulated Response Element (ISRE) (AID 2282948). Particulars: HepG2 ISRE cis-reporter (Attagene), mRNA transcription readout; actives raise or lower the signal. A digest of the protocol: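 Endogenous transcription factor activity read as reporter transcript abundance via RT-PCR and capillary electrophoresis. HepG2 cells transiently transfected, 24 h chemical exposure. Gain or loss fitted against DMSO baseline.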

Assay [4] is described as follows: ATG_M_32_CIS: Attagene CIS-FACTORIAL HepG2 Assay for M32 Transcription Factor (Internal Marker) (AID 2282949).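 Note: background control marker of the multiplexed CIS panel rather than a real target.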 Particulars: HepG2 Attagene cis-factorial M32 reporter, mRNA; actives raise or lower the signal. A digest of the protocol:
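Using DMSO as baseline, bidirectional curve fits were applied to reporter mRNA signals. These came from transiently transfected HepG2 cells exposed for 24 h, with RNA analysed by RT-PCR, FAM primer extension, HpaI digestion and CE.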

For assay [5], the target named is Hypoxia-inducible factor 1-alpha (Homo sapiens) (UniProt Q16665). Put plainly: ATG_HIF1a_CIS: Attagene CIS-FACTORIAL HepG2 Assay for human Hypoxia Inducible Factor 1 (HIF1A) (AID 2282951). Particulars: HepG2 Attagene cis-factorial HIF1a reporter transcription; actives raise or lower the signal. A digest of the protocol:
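Endogenous-TF cis reporter readout, human HepG2 cells, 24 h incubation; mRNA detected via RT-PCR and capillary electrophoresis fluorescence; DMSO-normalised bidirectional fitting.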

Assay [6] deals with Hepatocyte nuclear factor 6 (Homo sapiens) (UniProt Q9UBC0). The experiment in a line: ATG_HNF6_CIS: Attagene CIS-FACTORIAL HepG2 Assay for human Hepatocyte Nuclear Factor 6 (HNF6) (AID 2282952). Particulars: HepG2 Attagene cis-factorial HNF6 reporter transcription; actives raise or lower the signal. In outline: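 Using cis-element reporters in HepG2 liver cells, the assay tracks endogenous factor-driven transcription 24 h post-dosing. Signal comes from 6-FAM-labelled, HpaI-digested RT-PCR fragments, with gain or loss scored against DMSO.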

Assay [7] concerns the target Heat shock factor protein 1 (Homo sapiens) (UniProt Q00613). Put plainly: ATG_HSE_CIS: Attagene CIS-FACTORIAL HepG2 Assay for human Heat Shock Transcription Factor 1 (HSE) (AID 2282953). Particulars: HepG2 HSE cis-reporter, Attagene RNA transcription; actives raise or lower the signal. In outline: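 After a 24 h incubation with test chemical, transfected HepG2 cells were harvested for RNA; reporter transcripts were measured by RT-PCR and capillary electrophoresis. Values reflect gain or loss of signal relative to DMSO.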

A short description of assay [8]: ATG_MRE_CIS: Attagene CIS-FACTORIAL HepG2 Assay for human Metal Responsive Element (MRE) (AID 2282954). Particulars: HepG2 MRE cis-reporter transcription, Attagene multiplex; actives raise or lower the signal. In outline: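 Multiplexed cis-reporter assay in human HepG2 liver cells, 24 h incubation with test chemical. Reporter transcripts measured by RT-PCR and capillary electrophoresis; values from bidirectional curve fitting versus DMSO.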

Assay [9] has as its target Paired box protein Pax-6 (Homo sapiens) (UniProt P26367). Put plainly: ATG_Pax6_CIS: Attagene CIS-FACTORIAL HepG2 Assay for human Paired Box 6 (PAX6) (AID 2282956). The settings on record: HepG2 CIS-FACTORIAL PAX6 reporter transcription, RNA readout; actives raise or lower the signal. In outline: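 Read-out is reporter transcript level, measured by RT-PCR with fluorescent primer extension and capillary electrophoresis after 24 h dosing of transfected HepG2 cells. Activity in either direction fitted relative to DMSO control.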

Assay [10] can be described thus: ATG_PXRE_CIS: Attagene CIS-FACTORIAL HepG2 Assay for human Pregnane X Receptor Element (PXRE) (AID 2282957). Particulars: HepG2 Attagene CIS-FACTORIAL PXRE reporter, mRNA; actives raise or lower the signal. In outline: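 Using HepG2 transfected with multiple reporter transcription units, endogenous factor-driven transcription was scored as reporter mRNA after 24 h exposure.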

Assay [11] is described as follows: ATG_Sox_CIS: Attagene CIS-FACTORIAL HepG2 Assay for human SRY-box transcription factor (SOX) (AID 2282960). The settings on record: HepG2 Attagene cis-factorial SOX reporter, mRNA; actives raise or lower the signal. In outline: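 Using transiently transfected HepG2 cells, reporter transcription driven by cis elements was assessed 24 h after dosing. Signal was fluorescence of capillary-separated RT-PCR products, with DMSO defining baseline activity.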

For assay [12], the target named is Transcription factor Sp1 (Homo sapiens) (UniProt P08047). The experiment in a line: ATG_Sp1_CIS: Attagene CIS-FACTORIAL HepG2 Assay for human Specificity Protein 1 (Sp1) (AID 2282961). Particulars: HepG2 Sp1 cis-reporter transcription, actives raise or lower the signal. A digest of the protocol: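 After transient transfection of HepG2 cells with cis-promoter reporter units and 24 h chemical treatment, reporter transcripts were quantified by RT-PCR and capillary electrophoresis fluorescence. Gain- and loss-of-signal fitted against DMSO.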

A short description of assay [13]: ATG_SREBP_CIS: Attagene CIS-FACTORIAL HepG2 Assay for human Sterol Regulatory Element Binding (SREBP) (AID 2282962). The settings on record: HepG2 Attagene cis-factorial SREBP reporter, mRNA; actives raise or lower the signal. In outline: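 Endogenous SREBP activity read as cis-element-driven reporter transcript in transiently transfected HepG2, 24 h post-dosing; quantified via RT-PCR plus capillary electrophoresis of fluorescent fragments. Gain or loss of signal fitted relative to DMSO baseline.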

A short description of assay [14]: ATG_TA_CIS: Attagene CIS-FACTORIAL HepG2 Assay for human TA Basal Promoter (AID 2282964). Particulars: HepG2 Attagene CIS-factorial TA basal promoter reporter; actives raise or lower the signal. A digest of the protocol:
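Multiplexed mRNA reporter assay, HepG2, 24 h. Reporter cDNA amplified, 6-FAM primer-extended, HpaI-cut, CE-sized; DMSO = negative control and baseline.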

A short description of assay [15]: ATG_RORE_CIS: Attagene CIS-FACTORIAL HepG2 Assay for human RAR-related Orphan Receptor Element (RORE) (AID 2282959). Particulars: HepG2 Attagene cis-factorial RORE reporter, mRNA; actives raise or lower the signal. In outline: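 Measured here: transcript induction of a cis-regulated reporter in HepG2 cells transiently transfected via FuGene 6. After 24 h, RNA was processed by RT-PCR and fluorescent capillary electrophoresis; DMSO defined baseline activity.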

Assay [16] is described as follows: ATG_GRE_CIS: Attagene CIS-FACTORIAL HepG2 Assay for human Glucocorticoid Response Elements (GRE) (AID 2282947). Particulars: HepG2 GRE cis-reporter, Attagene multiplex mRNA; actives raise or lower the signal. In outline:
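Multiplexed cis-reporter mRNA induction, HepG2, 24 h post-dose. RT-PCR, FAM-labelled, HpaI-digested amplicons by CE. Bidirectional fit vs DMSO.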

Assay [17] in a line: ATG_PBREM_CIS: Attagene CIS-FACTORIAL HepG2 Assay for human Phenobarbital-responsive Enhancer Module (PBREM) (AID 2282955). The settings on record: HepG2 PBREM cis-reporter, Attagene multiplexed transcription; actives raise or lower the signal. A digest of the protocol: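 Readout: reporter mRNA, fluorescent RT-PCR fragments separated by capillary electrophoresis. System: HepG2 transiently transfected with cis-regulated reporter units. Exposure: 24 h. Analysis: bidirectional, DMSO baseline.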

Sequence of Transcription factor Sp1 (Homo sapiens) (P08047 whole entry, looked up): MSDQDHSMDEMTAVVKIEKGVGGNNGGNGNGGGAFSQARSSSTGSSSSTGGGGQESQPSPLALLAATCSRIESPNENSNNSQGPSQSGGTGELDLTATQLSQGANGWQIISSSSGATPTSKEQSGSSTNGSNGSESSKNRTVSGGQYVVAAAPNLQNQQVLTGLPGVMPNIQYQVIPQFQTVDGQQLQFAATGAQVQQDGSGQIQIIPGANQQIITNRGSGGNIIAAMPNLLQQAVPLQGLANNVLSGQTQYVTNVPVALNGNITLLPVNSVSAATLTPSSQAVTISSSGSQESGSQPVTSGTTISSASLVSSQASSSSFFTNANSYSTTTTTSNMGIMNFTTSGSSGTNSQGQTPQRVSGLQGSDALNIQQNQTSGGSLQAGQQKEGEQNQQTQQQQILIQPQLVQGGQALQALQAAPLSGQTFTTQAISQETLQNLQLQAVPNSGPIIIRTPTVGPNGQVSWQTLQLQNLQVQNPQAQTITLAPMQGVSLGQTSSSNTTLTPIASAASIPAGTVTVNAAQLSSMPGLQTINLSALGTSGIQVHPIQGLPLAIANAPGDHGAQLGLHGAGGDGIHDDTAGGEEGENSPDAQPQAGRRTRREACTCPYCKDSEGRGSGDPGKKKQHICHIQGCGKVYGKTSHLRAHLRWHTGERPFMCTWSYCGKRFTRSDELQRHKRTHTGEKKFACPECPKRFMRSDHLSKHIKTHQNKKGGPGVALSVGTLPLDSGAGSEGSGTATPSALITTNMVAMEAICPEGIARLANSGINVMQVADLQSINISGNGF
Sequence of Hypoxia-inducible factor 1-alpha (Homo sapiens) (Q16665 whole entry, looked up): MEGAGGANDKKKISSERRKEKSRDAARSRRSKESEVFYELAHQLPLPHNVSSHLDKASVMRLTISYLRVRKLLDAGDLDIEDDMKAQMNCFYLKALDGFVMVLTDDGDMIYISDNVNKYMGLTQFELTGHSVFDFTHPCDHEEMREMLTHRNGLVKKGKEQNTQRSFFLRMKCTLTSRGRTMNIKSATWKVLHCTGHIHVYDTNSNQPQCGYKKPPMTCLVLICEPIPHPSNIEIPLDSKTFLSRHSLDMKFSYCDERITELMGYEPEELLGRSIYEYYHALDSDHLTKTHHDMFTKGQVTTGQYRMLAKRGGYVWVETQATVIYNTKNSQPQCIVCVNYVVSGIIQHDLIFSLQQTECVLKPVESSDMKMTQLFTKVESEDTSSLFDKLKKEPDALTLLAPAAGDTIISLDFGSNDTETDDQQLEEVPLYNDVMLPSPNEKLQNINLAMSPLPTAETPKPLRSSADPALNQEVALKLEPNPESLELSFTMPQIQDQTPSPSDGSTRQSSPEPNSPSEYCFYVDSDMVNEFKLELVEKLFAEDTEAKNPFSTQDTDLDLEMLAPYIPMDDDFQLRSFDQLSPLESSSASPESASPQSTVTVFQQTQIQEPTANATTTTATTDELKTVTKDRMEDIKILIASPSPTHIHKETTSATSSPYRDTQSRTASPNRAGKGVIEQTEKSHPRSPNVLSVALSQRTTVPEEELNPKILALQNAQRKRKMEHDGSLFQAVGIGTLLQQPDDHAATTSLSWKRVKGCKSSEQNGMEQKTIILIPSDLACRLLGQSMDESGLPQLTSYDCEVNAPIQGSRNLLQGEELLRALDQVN
Sequence of Paired box protein Pax-6 (Homo sapiens) (P26367 whole entry, looked up): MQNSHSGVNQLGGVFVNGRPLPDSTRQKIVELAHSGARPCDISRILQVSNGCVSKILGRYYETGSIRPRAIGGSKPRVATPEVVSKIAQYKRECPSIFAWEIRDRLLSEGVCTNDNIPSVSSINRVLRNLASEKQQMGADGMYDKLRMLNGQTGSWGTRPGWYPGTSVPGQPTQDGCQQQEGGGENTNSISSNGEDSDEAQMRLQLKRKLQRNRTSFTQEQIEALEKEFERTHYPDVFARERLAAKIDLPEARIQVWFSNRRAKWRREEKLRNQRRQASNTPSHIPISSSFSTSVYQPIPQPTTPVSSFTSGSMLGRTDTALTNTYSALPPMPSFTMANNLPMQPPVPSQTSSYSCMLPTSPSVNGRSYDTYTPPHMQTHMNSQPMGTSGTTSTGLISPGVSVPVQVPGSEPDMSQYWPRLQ
Sequence of Heat shock factor protein 1 (Homo sapiens) (Q00613 whole entry, looked up): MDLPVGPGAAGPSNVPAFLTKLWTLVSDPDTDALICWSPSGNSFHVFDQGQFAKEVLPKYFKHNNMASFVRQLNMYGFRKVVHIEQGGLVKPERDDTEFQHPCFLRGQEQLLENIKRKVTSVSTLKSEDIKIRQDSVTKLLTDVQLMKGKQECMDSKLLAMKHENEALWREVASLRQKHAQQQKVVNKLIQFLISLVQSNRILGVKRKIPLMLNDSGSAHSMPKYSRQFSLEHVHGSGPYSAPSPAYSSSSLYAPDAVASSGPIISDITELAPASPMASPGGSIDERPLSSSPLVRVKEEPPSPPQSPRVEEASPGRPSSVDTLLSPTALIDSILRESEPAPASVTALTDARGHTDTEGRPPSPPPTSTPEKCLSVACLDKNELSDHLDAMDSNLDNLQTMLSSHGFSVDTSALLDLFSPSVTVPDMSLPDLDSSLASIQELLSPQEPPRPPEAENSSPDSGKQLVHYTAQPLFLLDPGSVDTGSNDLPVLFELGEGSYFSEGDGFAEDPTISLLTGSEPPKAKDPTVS
Sequence of Hepatocyte nuclear factor 6 (Homo sapiens) (Q9UBC0 whole entry, looked up, the tested form may be a part): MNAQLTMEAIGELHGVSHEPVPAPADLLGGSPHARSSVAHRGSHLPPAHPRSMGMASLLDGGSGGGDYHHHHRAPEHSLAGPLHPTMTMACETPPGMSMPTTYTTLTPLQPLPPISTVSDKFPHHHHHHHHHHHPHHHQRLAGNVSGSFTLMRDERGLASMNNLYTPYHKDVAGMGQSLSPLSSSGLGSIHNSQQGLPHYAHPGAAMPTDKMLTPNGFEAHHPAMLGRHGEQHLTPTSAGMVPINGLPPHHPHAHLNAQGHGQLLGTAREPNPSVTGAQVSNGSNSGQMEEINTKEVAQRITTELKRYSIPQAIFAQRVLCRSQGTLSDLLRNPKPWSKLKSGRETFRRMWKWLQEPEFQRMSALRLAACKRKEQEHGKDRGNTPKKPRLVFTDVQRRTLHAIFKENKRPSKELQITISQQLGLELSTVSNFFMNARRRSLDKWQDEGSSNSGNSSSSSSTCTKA
Sequence of Bile acid receptor (Homo sapiens) (Q96RI1 whole entry, looked up): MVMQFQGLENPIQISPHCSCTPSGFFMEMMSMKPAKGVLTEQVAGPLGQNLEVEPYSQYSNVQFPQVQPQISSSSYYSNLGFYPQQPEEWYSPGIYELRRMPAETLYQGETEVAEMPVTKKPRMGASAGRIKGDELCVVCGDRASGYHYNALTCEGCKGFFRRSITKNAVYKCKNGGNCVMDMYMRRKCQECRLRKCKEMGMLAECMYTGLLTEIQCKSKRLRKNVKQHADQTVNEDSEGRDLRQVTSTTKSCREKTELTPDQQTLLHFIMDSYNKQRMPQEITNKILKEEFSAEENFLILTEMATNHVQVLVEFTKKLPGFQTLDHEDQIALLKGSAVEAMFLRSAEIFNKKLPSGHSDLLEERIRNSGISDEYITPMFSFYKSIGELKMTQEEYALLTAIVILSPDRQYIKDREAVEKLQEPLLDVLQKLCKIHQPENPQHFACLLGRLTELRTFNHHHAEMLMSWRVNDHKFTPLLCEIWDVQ

For `COC(=O)c1ccccc1S(=O)(=O)NC(=O)Nc1nc(C)nc(OC)n1`, the compound was called inactive in [1], in [2], in assay [3], in assay [4], in assay [5] and in [6]. In addition, the compound was classed as inactive in assay [7], in assay [8], in [9], in [10], in assay [11] and in [12]. The call in [13] and in assay [14] was inactive.
As a reminder, the AC50 is the midpoint of the concentration-response curve, whichever way the signal moves. Take `O=S(=O)(O)C(F)(F)C(F)(F)C(F)(F)C(F)(F)C(F)(F)C(F)(F)C(F)(F)C(F)(F)F`: the compound was classed as inactive in assay [1], in assay [3], in [4], in assay [5], in [6] and in assay [7]. For the same compound, the compound was called inactive in [8], in assay [9], in [15], in assay [11], in assay [12] and in assay [13]. Moreover, in [14], the result was inactive. In addition, the half-maximal activity concentration (AC50) in assay [4] was 53.6 µM (active); in assay [5], 84 µM (active); in assay [6], 24.7 µM (active) and 208 µM (active) and 272 µM (active); in assay [7], 182 µM (active) and 54.8 µM (active); in assay [15], 133 µM (active); in assay [11] it was 52.8 µM (active). For the same compound, the AC50 was 26.5 µM (active) and 53.3 µM (active) in [12]; 68.7 µM (active) in assay [13]; 55.9 µM (active) in assay [14].
As for `CC[C@H](C)[C@H]1O[C@]2(C=C[C@@H]1C)C[C@@H]1C[C@@H](C/C=C(\C)[C@@H](O[C@H]3C[C@H](OC)[C@@H](O[C@H]4C[C@H](OC)[C@@H](O)[C@H](C)O4)[C@H](C)O3)[C@@H](C)/C=C/C=C3\CO[C@@H]4[C@H](O)C(C)=C[C@@H](C(=O)O1)[C@]34O)O2` (tested in a mixture with another compound), the compound was called inactive in [1], in assay [16], in [3], in assay [4], in assay [5] and in assay [6]. The result in assay [7], in assay [8], in assay [17], in assay [9], in assay [11] and in assay [12] was inactive. Further, the compound was called inactive in assay [13] and in assay [14]. In addition, the AC50 in assay [10] is 1.75 µM (active).
